Values without a mark were called inactive. Records with an inconclusive call do not appear. Activity calls are given as the source filed them. Unless noted, calls come from the whole dose curve.

Assay [1] is described as follows: Nuclear factor erythroid 2-related factor 2/antioxidant responsive element (Nrf2/ARE) small molecule agonists: luciferase reporter gene qHTS assay in human keratinocytes (AID 1919969). Note: nearly all actives have a fitted effect of over 35% in size. Note: potency is the fitted concentration of half-maximal effect.
Assay [2] concerns the target Gonadotropin-releasing hormone receptor (Homo sapiens) (UniProt P30968). The assay is described as follows: Human gonadotropin-releasing hormone receptor (GnRHR) small molecule agonists, calcium flux assay in GnRHR-HEK293 cells (AID 1920063). Note: nearly all actives have a fitted effect of over 35% in size. Note: potency is the fitted concentration of half-maximal effect. Put shortly:
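Calcium flux, agonist mode, human GnRHR stably integrated in HEK293; dye 1 h at 37 C before compound; Ex/Em=480/540 kinetic read, 3 min; 15 concentrations, triplicate.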

For assay [3], the target named is KiSS-1 receptor (Homo sapiens) (UniProt Q969F8). The experiment in a line: Human kisspeptin (KISS1R) small molecule agonists, calcium flux assay in KISS1R-HEK293 cells (AID 1920064; active = well fitted activation curve with a large enough effect in the repeat runs). In outline:
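Triplicate 15-concentration series were applied to dye-loaded human KISS1R HEK293 cells, and agonist-evoked calcium fluorescence was captured for 3 min.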
A general note: Calcium flux is commonly read through the fluorescence of an indicator in the cells.

The nature of assay [4]: G protein-coupled receptor (GPCR) small molecule agonists, calcium flux assay: HEK293 wild type cell line counter screen (AID 1920065). In outline: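 Non-specific calcium responders were flagged by adding DMSO-dissolved compounds to dye-loaded cells and reading 480/540 nm fluorescence each second for 3 min; ATP served as positive control.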
Assay [5] can be described thus: p53 small molecule agonists, cell-based qHTS assay with human liver microsomes (AID 1963577).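 Note: p53 response element beta-lactamase reporter cells with liver microsomes plus NADPH.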 Put shortly:
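p53RE-bla cells; 5 h settle, 37 C/5% CO2; cpd + HLM 0.5 mg/mL + NADPH 0.5 mg/mL (final); 16 h 37 C; LiveBLAzer 2 h RT dark; fluorescence readout.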
(Quantitative high-throughput screening tests each substance at several concentrations.)

Assay [6] in a line: p53 small molecule agonists, cell-based qHTS assay with rat liver microsomes (AID 1963578). In outline: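 Rat liver microsome activation: microsomes 0.5 mg/mL, NADPH 0.5 mg/mL final; p53RE-bla cells, 16 h 37 C; LiveBLAzer readout, 2 h RT dark.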
A short description of assay [7]: p53 small molecule agonists, cell-based qHTS assay with human liver microsomes: qHTS cell viability counter screen (AID 1963579). Note: nearly all actives have a fitted effect of over 45% in size. Note: potency is the fitted concentration of half-maximal effect. In outline:
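Luminescent CellTiter-Glo read-out, 30 min at room temperature, gauged cytotoxicity in p53RE-bla cells exposed 16 h at 37 C to DMSO-dissolved compounds with metabolic activation by human liver microsomes and NADPH, each 0.5 mg/mL final.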

Assay [8] is described as follows: p53 small molecule agonists, cell-based qHTS assay with rat liver microsomes: qHTS cell viability counter screen (AID 1963580). Note: nearly all actives have a fitted effect of over 45% in size. Put shortly: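 Counter screen for cytotoxicity under metabolic activation: rat liver microsomes and NADPH, 0.5 mg/mL final each, added with compounds to p53RE-bla HCT-116 cells; 16 h at 37 C, then ATP luminescence read.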
Assay [9] can be described thus: cAMP Responsive Elements (CRE) small molecule agonists, cell-based qHTS assay (AID 1963590). Put shortly:
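Quantitative HTS for CRE agonists: HEK 293T CRE-bla cells, overnight plating, 3 h compound incubation at 37 C/5% CO2, then 2 h room-temperature LiveBLAzer B/G FRET substrate loading.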

The nature of assay [10]: cAMP Responsive Elements (CRE) small molecule antagonists, cell-based qHTS assay (AID 1963591; active = well fitted inhibition curve with a large enough effect in the signal ratio in the repeat runs, not every such curve was filed as active; the % refers to the signal ratio). Put shortly: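 Fluorescence intensity from cleaved LiveBLAzer B/G substrate (2 h, room temperature) quantified CRE-bla activity in HEK 293T cells exposed 3 h to compound with 0.25 uM final NKH477.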
Assay [11] concerns the target D(2) dopamine receptor (Homo sapiens) (UniProt P14416). The experiment in a line: Dopamine D2 receptor (DRD2) small molecule agonists, cell-based qHTS assay (AID 1963594). Note: nearly all actives have a fitted effect of over 35% in size. Put shortly: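 HEK293 cells stably expressing DRD2 were cultured 24 h at 37 C, then given Ro20-1724 (0.1 mM final) and compounds for 10 min at room temperature. NKH477 (200nM) was then added for 30 min. cAMP was read by HTRF.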

Assay [12] has the same target. The assay is described as follows: Dopamine D2 receptor (DRD2) small molecule antagonists, cell-based qHTS assay (AID 1963595; active = well fitted inhibition curve with a large enough effect in the signal ratio in the repeat runs, with a control signal flat; the % refers to the signal ratio; note: potency is the fitted concentration of half-maximal effect). Put shortly: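 DRD2-HEK293; 0.1 mM Ro20-1724; cpd 10 min RT; NKH477 200 nM + quinpirole 12 nM, 30 min RT; HTRF cAMP (cAMP-d2/anti-cAMP cryptate), 665/620 nm ratio after 1 h.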
Assay [13] can be described thus: p53 small molecule agonists, cell-based qHTS assay: qHTS cell viability counter screen (AID 1963581). Note: nearly all actives have a fitted effect of over 45% in size. Put shortly: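 Multiplexed with the reporter read, a CellTiter-Glo step (30 min, room temperature) gauges ATP-based viability of HCT-116 p53RE-bla cells after 16 h compound incubation at 37 C.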
Assay [14] can be described thus: p53 small molecule agonists, cell-based qHTS assay (AID 1963582; active = well fitted activation curve with a large enough effect in the signal ratio in the repeat runs, not every such curve was filed as active; the % refers to the signal ratio; note: potency is the fitted concentration of half-maximal effect). Put shortly:
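Beta-lactamase reporter cells (p53RE-bla) treated with compounds for 16 h at 37 C; FRET substrate, 2 h, room temperature; fluorescence intensity.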

In assay [15] the target is 5-hydroxytryptamine receptor 2A (Homo sapiens) (UniProt P28223). The experiment in a line: 5-hydroxytryptamine receptor 2A (HTR2A) small molecule antagonists, cell-based qHTS assay (AID 1963586). Note: nearly all actives have a fitted effect of over 45% in size. Note: potency is the fitted concentration of half-maximal effect. In outline:
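CHO cells stably expressing human HTR2A were plated for 18 h at 37 C, then loaded with calcium dye for 1 h. Compounds were preincubated 5 min at room temperature before DOI (4 nM solution) was added. Kinetic fluorescence was read for 3 min.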

Assay [16] shares this target. The assay is described as follows: 5-hydroxytryptamine receptor 2A (HTR2A) small molecule agonists, cell-based qHTS assay (AID 1963587). Note: nearly all actives have a fitted effect of over 30% in size. Note: potency is the fitted concentration of half-maximal effect. In outline:
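HTR2A-CHO cells, plated 18 h at 37 C/5% CO2, dye-loaded 1 h at 37 C; compounds in DMSO added by pin tool (agonist mode). Intracellular calcium flux read as kinetic fluorescence on FDSS over 2 min at 1 s intervals.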

For assay [17], the target named is Muscarinic acetylcholine receptor M1 (Homo sapiens) (UniProt P11229). The experiment in a line: Cholinergic receptor muscarinic 1 (CHRM1) small molecule antagonists, cell-based qHTS assay (AID 1963588). Note: nearly all actives have a fitted effect of over 40% in size. Note: potency is the fitted concentration of half-maximal effect. Put shortly:
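Compounds were tested at 15 concentrations in three independent runs. Dye-loaded CHRM1-CHO cells were exposed 5 min at room temperature before stimulation by acetylcholine added at 50nM. Intracellular calcium was read kinetically on FDSS for 3 min.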

The target is the same in assay [18]. The assay is described as follows: Cholinergic receptor muscarinic 1 (CHRM1) small molecule agonists, cell-based qHTS assay (AID 1963589). Note: nearly all actives have a fitted effect of over 35% in size. In outline:
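qHTS, 15-point titration, 3 independent runs: compounds pin-transferred onto dye-loaded CHRM1-CHO cells (human M1), calcium fluorescence followed every second to detect agonism.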

In assay [19] the target is Beta-2 adrenergic receptor (Homo sapiens) (UniProt P07550). The assay is described as follows: Adrenergic beta2 receptor (ADRB2) small molecule antagonists, cell-based qHTS assay (AID 1963592). Note: series mostly up to about 92 µM; nearly all actives have a fitted effect of over 50% in size. In outline:
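Assay format: CHO-ADRB2 cells, 18-20hr seeding at 37C/5% CO2, then compound plus 1nM isoproterenol agonist mix for 0.5hr RT. Homogeneous time-resolved fluorescence cAMP detection after 1hr, expressed as 665/615 nm ratio.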

Assay [20] has the same target. The assay is described as follows: Adrenergic beta2 receptor (ADRB2) small molecule agonists, cell-based qHTS assay (AID 1963593).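 Note: CHO cells stably overexpressing human ADRB2.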 In outline:
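CHO cells stably over-expressing ADRB2 were plated overnight at 37C, then dosed with compounds plus a stimulation mix containing 100uM IBMX and 25uM Ro-20-1724 for 0.5hr at room temperature. cAMP was measured by HTRF competition, 1hr.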

Gonadotropin-releasing hormone receptor (Homo sapiens), sequence (P30968 whole entry, looked up): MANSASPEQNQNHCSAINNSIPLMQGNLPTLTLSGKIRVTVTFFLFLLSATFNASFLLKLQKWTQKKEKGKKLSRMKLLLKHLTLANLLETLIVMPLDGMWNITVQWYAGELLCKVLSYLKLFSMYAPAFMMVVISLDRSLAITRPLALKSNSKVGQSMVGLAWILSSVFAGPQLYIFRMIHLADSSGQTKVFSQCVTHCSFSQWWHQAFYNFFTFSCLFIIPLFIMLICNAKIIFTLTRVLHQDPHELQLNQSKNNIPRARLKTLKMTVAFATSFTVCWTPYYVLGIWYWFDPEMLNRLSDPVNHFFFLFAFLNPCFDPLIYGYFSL
KiSS-1 receptor (Homo sapiens), sequence (Q969F8 whole entry, looked up): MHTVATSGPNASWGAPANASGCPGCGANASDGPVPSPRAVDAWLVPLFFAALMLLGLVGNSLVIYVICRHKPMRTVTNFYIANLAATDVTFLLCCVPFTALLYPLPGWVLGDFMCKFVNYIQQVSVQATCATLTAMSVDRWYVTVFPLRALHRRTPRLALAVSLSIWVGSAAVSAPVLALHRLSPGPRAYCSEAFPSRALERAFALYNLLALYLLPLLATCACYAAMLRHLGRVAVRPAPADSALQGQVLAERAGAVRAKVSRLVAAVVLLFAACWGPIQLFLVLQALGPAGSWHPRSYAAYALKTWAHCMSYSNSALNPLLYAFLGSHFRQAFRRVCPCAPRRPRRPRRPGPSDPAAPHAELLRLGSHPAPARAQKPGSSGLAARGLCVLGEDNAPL
Beta-2 adrenergic receptor (Homo sapiens), sequence (P07550 whole entry, looked up): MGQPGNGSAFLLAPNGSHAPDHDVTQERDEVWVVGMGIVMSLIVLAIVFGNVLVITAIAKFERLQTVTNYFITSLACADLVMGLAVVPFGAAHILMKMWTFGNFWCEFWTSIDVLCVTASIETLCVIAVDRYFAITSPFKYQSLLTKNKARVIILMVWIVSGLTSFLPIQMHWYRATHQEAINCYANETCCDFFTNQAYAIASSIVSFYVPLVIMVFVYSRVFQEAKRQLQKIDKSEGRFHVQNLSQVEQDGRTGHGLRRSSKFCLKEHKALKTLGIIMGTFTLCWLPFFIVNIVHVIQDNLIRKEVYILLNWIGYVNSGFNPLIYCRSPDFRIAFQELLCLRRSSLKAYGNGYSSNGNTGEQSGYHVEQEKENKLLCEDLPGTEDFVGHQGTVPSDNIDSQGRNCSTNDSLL
Muscarinic acetylcholine receptor M1 (Homo sapiens), sequence (P11229 whole entry, looked up): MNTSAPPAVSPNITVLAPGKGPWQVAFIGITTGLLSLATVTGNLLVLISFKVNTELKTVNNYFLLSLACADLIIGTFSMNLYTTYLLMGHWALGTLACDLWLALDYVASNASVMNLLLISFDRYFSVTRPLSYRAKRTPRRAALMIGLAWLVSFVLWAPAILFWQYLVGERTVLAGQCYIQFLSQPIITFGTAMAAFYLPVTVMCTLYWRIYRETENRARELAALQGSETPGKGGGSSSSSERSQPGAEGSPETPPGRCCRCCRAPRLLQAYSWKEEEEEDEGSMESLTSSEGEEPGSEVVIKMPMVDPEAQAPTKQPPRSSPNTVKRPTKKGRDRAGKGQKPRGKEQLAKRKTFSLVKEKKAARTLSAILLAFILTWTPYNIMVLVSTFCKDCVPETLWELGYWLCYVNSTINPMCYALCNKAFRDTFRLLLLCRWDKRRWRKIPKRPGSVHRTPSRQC
D(2) dopamine receptor (Homo sapiens), sequence (P14416 whole entry, looked up): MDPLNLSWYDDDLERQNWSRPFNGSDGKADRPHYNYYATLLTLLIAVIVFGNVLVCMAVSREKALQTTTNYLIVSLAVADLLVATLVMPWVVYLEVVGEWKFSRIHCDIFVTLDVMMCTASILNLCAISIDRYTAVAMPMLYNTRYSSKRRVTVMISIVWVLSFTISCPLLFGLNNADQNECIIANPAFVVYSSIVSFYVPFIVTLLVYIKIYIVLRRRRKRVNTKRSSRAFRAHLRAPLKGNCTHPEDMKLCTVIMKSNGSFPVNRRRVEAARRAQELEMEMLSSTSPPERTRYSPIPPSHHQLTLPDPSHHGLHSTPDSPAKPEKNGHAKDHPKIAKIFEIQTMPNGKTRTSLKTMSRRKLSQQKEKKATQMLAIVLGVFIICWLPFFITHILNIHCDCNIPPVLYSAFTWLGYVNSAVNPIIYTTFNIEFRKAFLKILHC
5-hydroxytryptamine receptor 2A (Homo sapiens), sequence (P28223 whole entry, looked up): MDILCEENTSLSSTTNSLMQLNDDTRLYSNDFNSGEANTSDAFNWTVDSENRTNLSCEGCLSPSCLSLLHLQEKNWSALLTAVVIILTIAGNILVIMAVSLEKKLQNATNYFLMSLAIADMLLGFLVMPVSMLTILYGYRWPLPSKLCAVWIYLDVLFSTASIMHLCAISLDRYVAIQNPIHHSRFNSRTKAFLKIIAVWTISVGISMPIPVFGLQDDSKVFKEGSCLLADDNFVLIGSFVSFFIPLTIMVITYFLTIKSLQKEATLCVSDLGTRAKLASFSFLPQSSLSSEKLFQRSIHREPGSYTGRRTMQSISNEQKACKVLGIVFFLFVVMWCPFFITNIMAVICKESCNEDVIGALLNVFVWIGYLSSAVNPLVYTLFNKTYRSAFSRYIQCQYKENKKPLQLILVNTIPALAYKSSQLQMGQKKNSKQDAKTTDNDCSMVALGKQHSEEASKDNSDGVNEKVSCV

With `CN(C)CCCN1c2ccccc2Sc2ccccc21`, the Potency result in assay [1], in assay [2], in assay [5], in [6], in assay [7] and in assay [8] was “inactive” throughout. The Potency entry in [9], in [10] and in [11] was “inactive” throughout. The outcome in assay [3] and in assay [4] was inactive. For the same molecule, the Potency in assay [12] is 29.8 µM (active).
`C=C[C@@H](C)CCC=C(C)C`: the Potency entry in [1], in assay [2], in assay [5], in assay [6], in [7] and in [13] was “inactive” in each case. In addition, the Potency result in [14], in assay [15], in assay [16], in assay [17], in [18] and in [9] was “inactive” each time. Moreover, the Potency result in [10], in assay [19], in assay [11] and in [12] was “inactive” each time. The result in assay [3] and in assay [4] was inactive.
For the molecule `CC1(C)C(=O)N(CO)C(=O)N1CO`, the Potency entry in assay [1], in [2], in assay [5], in assay [6], in [7] and in assay [8] was “inactive” each time. Moreover, the Potency entry in [14], in [15], in assay [16], in [17], in assay [18] and in assay [9] was “inactive” each time. The Potency result in assay [19], in assay [11] and in assay [12] was “inactive” in each case. For the same molecule, the result in assay [3] and in assay [4] was inactive.
In the case of `CCc1cc(Cc2cc(CC)cc(C(C)(C)C)c2O)c(O)c(C(C)(C)C)c1`, the Potency entry in assay [1], in assay [2], in assay [5], in assay [6], in [7] and in [14] was “inactive” in each case. Also, the Potency result in assay [15], in assay [16], in [18], in assay [10], in [11] and in assay [12] was “inactive” each time. In addition, the outcome in assay [3] and in assay [4] was inactive.
Regarding `CCCCCCCCCCCCCCCC/C=C/C1CC(=O)OC1=O` (stereo unspecified), the Potency result in [1], in [2], in assay [5], in [6], in assay [7] and in [8] was “inactive” throughout. Besides, the Potency entry in assay [13], in assay [15], in assay [16], in [17], in assay [18] and in assay [9] was “inactive” each time. The Potency result in assay [10], in assay [11] and in [12] was “inactive” throughout. The result in assay [3] and in [4] was inactive.
As to `Brc1c2ccccc2cc2ccccc12`, the Potency entry in assay [1], in assay [2], in [5], in assay [6], in assay [7] and in [8] was “inactive” in each case. Also, the Potency entry in assay [13], in assay [15], in assay [16], in assay [18], in [9] and in assay [10] was “inactive” each time. Moreover, the Potency entry in [11] and in assay [12] was “inactive” in each case. The outcome in assay [3] and in assay [4] was inactive.
As for `CCOC(=O)C1=NN(c2ccc(Cl)cc2Cl)C(C)(C(=O)OCC)C1` (stereo unspecified), the Potency result in [1], in assay [2], in assay [5], in assay [6], in [7] and in assay [8] was “inactive” each time. In addition, the Potency result in assay [13], in assay [15], in assay [16], in assay [18], in assay [9] and in assay [10] was “inactive” in each case. Moreover, in assay [11], the Potency entry was “inactive”. Moreover, the result in [3] and in [4] was inactive.
Take `OCCCCCCO`: the Potency entry in assay [1], in assay [2], in assay [5], in assay [6], in [7] and in [8] was “inactive” each time. Moreover, the Potency result in [15], in [16], in assay [17], in assay [18], in assay [9] and in assay [10] was “inactive” throughout. The Potency entry in [11] and in assay [12] was “inactive” each time. The result in assay [3] and in [4] was inactive. Further, the Potency in assay [14] is 41.3 µM (active).
Regarding `CCCCCCCCCCCCCCCC[N+](C)(C)CCN(Cc1ccc(OC)cc1)c1ncccn1`, the Potency entry in assay [1], in [2], in [5], in [6], in [7] and in [8] was “inactive” in each case. Moreover, the Potency entry in assay [14], in assay [16], in assay [17], in assay [18], in assay [19] and in assay [11] was “inactive” each time. Also, the outcome in [3] and in assay [4] was inactive.
Turning to `CCN(CC)CCSC(=O)C(c1ccccc1)c1ccccc1`, the Potency in assay [1] was 33.5 µM (active); in assay [15], 1.45 µM (active); in [16] it was 3.38 µM (active); in assay [17], 0.0103 µM (active). Moreover, the Potency entry in assay [2], in [5], in [6], in assay [7], in assay [8] and in assay [14] was “inactive” in each case. The Potency result in assay [18], in assay [9], in assay [19] and in assay [11] was “inactive” throughout. The result in assay [3] and in [4] was inactive.
On to `CCCCCCCCCCCCCC[n+]1ccccc1`, for which the Potency entry in [1], in assay [5], in [6], in assay [19], in [11] and in assay [12] was “inactive” throughout. Also, the Potency in [2] was 34.7 µM (active); in assay [7] it was 32.4 µM (active). Moreover, the result in assay [3] and in assay [4] was inactive.
As to `C[Si](NC1CCCCC1)(NC1CCCCC1)NC1CCCCC1`, the Potency result in assay [1], in assay [2], in assay [5], in assay [6], in [7] and in [13] was “inactive” each time. Further, the Potency result in [15], in [16], in [18], in assay [19], in [20] and in assay [11] was “inactive” throughout. In assay [12], the Potency result was “inactive”. The result in assay [3] and in [4] was inactive.

The values above are taken from PubChem BioAssay (Tox21).
